Assay outcomes as filed in PubChem.
A selection: hits, their analogues and other compounds. The true share with any hit is near 19%.
KB-V1 MDR tox: KB-V1 MDR subline cytotoxicity | KB-V1 MDR cells viability, CellTiter-Glo, 72 h | Potency, µM (series often up to 46.1 µM), most hits filed as cytotoxic | actives 3.4% (n = 400,000) | AID 1347076; note: nearly all actives have a fitted effect of over 60% in size
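Luminescent ATP read-out (CellTiter-Glo, 10 min) measures survival of drug-selected KB-V1 MDR cells after 72 h, 37 degrees C compound exposure. Medium: phenol-red-free DMEM, 10% FBS. Values from fitted concentration-response curves.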
HT1080NT lethal: kills 2HG-producing HT-1080-NT fibrosarcoma cells. Potency, µM (titrated, usually from 46.1 µM), inactives show top-dose activity, negative = less viability, most hits filed as cytotoxic. actives 1.6% (n = 360,000). HT-1080-NT fibrosarcoma viability, CellTiter-Glo ATP luminescence, 48 h;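 note: NT is the 2HG producing partner of a matched IDH1 knockdown line; 0% = DMSO-treated cells and -100% = media-only wells without cells; nearly all actives have a fitted effect of over 55% in size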
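Fibrosarcoma NT cells, 750 per well in 5% FBS RPMI, were exposed to compound for 48 hours. Viability: CellTiter-Glo luminescence.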
KB-3-1 cytotox: kills parental KB-3-1 adenocarcinoma cells; actives 1.4% (n = 400,000); KB-3-1 viability, CellTiter-Glo ATP luminescence, 72 h; Potency, µM (series often up to 46.1 µM), hits mostly cytotoxic; AID 1347075; note: nearly all actives have a fitted effect of over 60% in size
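Parental KB-3-1 adenocarcinoma cells in phenol-red-free DMEM with 10% FBS were pin-treated with compounds at several concentrations, incubated 72 h at 37 °C, and viability read by CellTiter-Glo luminescence; concentration-effect curves were fitted after normalization.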
HT1080 IDH1KD tx: HT-1080 IDH1 knockdown cell toxicity (counter line); HT-1080 IDH1 knockdown viability, ATP luminescence, 48 h; Potency, µM (top dose mostly 46.1 µM), without a hit: at the highest dose activity, negative = toxicity, actives largely listed as cytotoxic; actives 2% (n = 360,000); AID 686971;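 note: 0% = DMSO wells and -100% = cell-free medium wells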
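Viability of IDH1-knockdown HT-1080 fibrosarcoma cells was assessed by CellTiter-Glo after 48 h at 37 °C with titrated compound; concentration-effect curves were classified by fit quality and response size.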
DT40 TDP1 CPT: growth inhibition of DT40 Tdp1-/-;hTDP1 cells with camptothecin (screen for TDP1 inhibitors) | chicken DT40 Tdp1-/-;hTDP1 cells + 20 nM CPT, ATP luminescence, 48 h | Potency, µM (titrated, usually from 46.2 µM), for inactives: at the top dose activity change, negative = growth inhibition, actives largely listed as inhibitors | actives 12% (n = 420,000); note: nearly all actives have a fitted effect of over 55% in size
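Chicken DT40 Tdp1-/- cells stably complemented with human TDP1 were seeded at 400 cells/well in medium containing 20 nM camptothecin, exposed to pin-transferred compounds, and grown at 37 °C for at least 48 hr. Viability was read as ATP luminescence.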
DT40 TDP1 no CPT: qHTS for Inhibitors of human tyrosyl-DNA phosphodiesterase 1 (TDP1): qHTS in cells in absence of CPT; actives 15% (n = 420,000); Potency, µM (titrated, usually from 46.2 µM), without a hit: at the top dose activity change, negative = growth inhibition, most hits filed as inhibitors; DT40 Tdp1-/- hTDP1 cells, no CPT, ATP luminescence, 48 h; AID 686978, 2013; note: nearly all actives have a fitted effect of over 55% in size
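Cells were dispensed at 400 per well, compounds added by pin tool, plates incubated ≥48 hr at 37 °C, then CellTiter-Glo added for 30 min at room temperature before luminescence reading. Line: DT40 Tdp1-/- complemented with hTDP1; camptothecin omitted.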
* marks the source's active call; other numbers are inactive results. Calls come from the whole dose curve; as a rule, active = well fitted curve in the direction sought with a large enough effect; inconclusive = small, poorly fitted or top-dose-only effect, or another doubt; inactive = no such curve, though single readings can be large; an effect the other way counts as inactive or inconclusive. Unless noted, % is set by controls: 0 for no effect and ±100 for the full control effect; potency is the fitted concentration of half-maximal effect.

Results for CC(=O)N(c1ccccc1Cl)S(=O)(=O)c1ccc(Cl)cc1 ?
KB-V1 MDR tox: inactive; HT1080NT lethal: -15.3%; KB-3-1 cytotox: inactive; HT1080 IDH1KD tx: -25.8%; DT40 TDP1 CPT: 11.5%; DT40 TDP1 no CPT: -27.9%

How did CCOC(=O)C1=C(C)NC(SC)=C(C#N)C1CC(C)C (stereo not given) do in these assays?
KB-V1 MDR tox: 5.17µM*; HT1080NT lethal: 1.84µM*; KB-3-1 cytotox: 4.11µM*; HT1080 IDH1KD tx: 2.59µM*; DT40 TDP1 CPT: 3.66µM*; DT40 TDP1 no CPT: 3.66µM*

How did Cn1c(=O)[nH]c(=O)c2c1nc(NN)n2CCOc1ccccc1 do in these assays?
KB-V1 MDR tox: inactive; HT1080NT lethal: -13.9%; KB-3-1 cytotox: inactive; HT1080 IDH1KD tx: -9.5%; DT40 TDP1 CPT: -16.1%; DT40 TDP1 no CPT: inconclusive

Results for COc1ccc(/C=C(/NC(=O)c2ccccc2)c2nc3ccc(Cl)cc3[nH]2)cc1OC ?
KB-V1 MDR tox: 11.6µM*; HT1080NT lethal: -11.3%; KB-3-1 cytotox: inconclusive; HT1080 IDH1KD tx: -15.1%; DT40 TDP1 CPT: -95.3%; DT40 TDP1 no CPT: 20.6µM*

How did O=C(CCN=C1NS(=O)(=O)c2ccccc21)NCc1ccccc1F do in these assays?
KB-V1 MDR tox: inactive; HT1080NT lethal: 2.9%; KB-3-1 cytotox: inactive; HT1080 IDH1KD tx: 6.2%; DT40 TDP1 CPT: 7.6%; DT40 TDP1 no CPT: 0.4%

Results for c1ccc(-c2csc3ncnc(Sc4nnnn4-c4ccccc4)c23)cc1 ?
KB-V1 MDR tox: inactive; KB-3-1 cytotox: inconclusive; DT40 TDP1 CPT: inconclusive; DT40 TDP1 no CPT: 10µM*

Results for CCOC(=O)c1ccc(NC(=O)c2c(NCc3cc(OC)ccc3OC)sc3c2CCC3)cc1 ?
KB-V1 MDR tox: inactive; KB-3-1 cytotox: inactive; DT40 TDP1 CPT: 16.4µM*; DT40 TDP1 no CPT: inconclusive

What do the screens show for `Cc1cc(Nc2nn(C)c(N)c2C#N)ccc1F`?
KB-V1 MDR tox: inactive; HT1080NT lethal: 5.5%; KB-3-1 cytotox: inactive; HT1080 IDH1KD tx: 1.0%; DT40 TDP1 CPT: -17.7%; DT40 TDP1 no CPT: inconclusive

How did CC(=O)C1=CCC(c2ccco2)N(S(=O)(=O)c2ccc(C)cc2)C1 (stereo not given) do in these assays?
KB-V1 MDR tox: inactive; HT1080NT lethal: 2.3%; KB-3-1 cytotox: inactive; HT1080 IDH1KD tx: 3.8%; DT40 TDP1 CPT: inconclusive; DT40 TDP1 no CPT: inconclusive

Results for Cc1nnc(N2CCC(C(=O)N3CCCCC3)CC2)c2nn(-c3ccc(Cl)cc3)c(C)c12 ?
KB-V1 MDR tox: inactive; HT1080NT lethal: 0.7%; KB-3-1 cytotox: inconclusive; HT1080 IDH1KD tx: -2.6%; DT40 TDP1 CPT: 20.6µM*; DT40 TDP1 no CPT: inconclusive

How did O=[N+]([O-])c1ccc(-c2ccc(/C=N/Nc3nc(N4CCCCC4)nc(N4CCCCC4)n3)o2)cc1 do in these assays?
KB-V1 MDR tox: inactive; HT1080NT lethal: 4.4%; KB-3-1 cytotox: inactive; HT1080 IDH1KD tx: 4.3%; DT40 TDP1 CPT: inconclusive; DT40 TDP1 no CPT: 20.6µM*

What do the screens show for `CCn1c(NC(=O)C2CCCCC2)nc2ccccc21`?
KB-V1 MDR tox: inconclusive; HT1080NT lethal: -11.3%; KB-3-1 cytotox: inconclusive; HT1080 IDH1KD tx: -26.3%; DT40 TDP1 CPT: 18.4µM*; DT40 TDP1 no CPT: 13µM*

Results for O=C(CCCn1c(SCc2cccc([N+](=O)[O-])c2)nc2ccccc2c1=O)NCC1CCCO1 (stereo not given) ?
KB-V1 MDR tox: inactive; HT1080NT lethal: inconclusive; KB-3-1 cytotox: inactive; HT1080 IDH1KD tx: inconclusive; DT40 TDP1 CPT: inconclusive; DT40 TDP1 no CPT: 23.1µM*
